Test results as given in PubChem BioAssay (NCI).
This is part of a sample that, as a whole, favours compounds with a hit. Of some 79,000 tested, about 15% had one in any assay. Rule as the data show it: active = growth inhibition above about 70%; inactive = the rest.

Key:
[1] = NCI Yeast Anticancer Drug Screen. Data for the rad50 strain (AID 155);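 also: 0% = growth of vehicle-only cultures of the same strain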; conditions: S. cerevisiae rad50 strain growth inhibition, active compounds read high; at 50.0 µM unless noted
Method in brief: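 Growth of the mutant yeast was measured after compound exposure and referenced to vehicle-treated cultures.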

[2] = NCI Yeast Anticancer Drug Screen. Data for the mec2-1 strain (AID 157); conditions: S. cerevisiae mec2-1 strain, active compounds read high; at 50.0 µM unless noted
Method in brief: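 Each compound was tested on mec2-1 yeast, a strain altered in DNA damage repair or cell cycle control. Growth inhibition is reported relative to vehicle.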

[3] = NCI Yeast Anticancer Drug Screen. Data for the sgs1 mgt1 strain (AID 161);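 also: 0% = growth of cultures given vehicle only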; conditions: S. cerevisiae sgs1 mgt1 strain, active compounds read high; at 50.0 µM unless noted
Method in brief: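 Read-out: growth inhibition vs vehicle controls. Cells: mutant yeast strain deficient in DNA damage repair.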

[4] = NCI Yeast Anticancer Drug Screen. Data for the cln2 rad14 strain (AID 165);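 also: 0% = growth equal to vehicle treated cultures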; conditions: S. cerevisiae cln2 rad14 strain, active compounds read high; at 50.0 µM unless noted
Method in brief: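 Test compounds were added to cln2 rad14 yeast cultures; inhibition of growth was then determined by comparison with vehicle treatment.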

[5] = NCI Yeast Anticancer Drug Screen. Data for the bub3 strain (AID 167); conditions: S. cerevisiae bub3 mutant strain, active compounds read high; at 50.0 µM unless noted
Method in brief: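 Whole-cell yeast assay. The mutant strain was incubated with compounds, and growth inhibition was determined by comparison with vehicle-treated cells.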

[6] = NCI Yeast Anticancer Drug Screen. Data for the mlh1 rad18 strain (AID 175); conditions: S. cerevisiae mlh1 rad18 strain growth inhibition, active compounds read high; at 50.0 µM unless noted
Method in brief: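 Inhibition values reflect reduced growth of mutant yeast versus vehicle-treated controls following compound exposure; the mutations affect DNA damage repair.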

Measured: growth inhibition

CCc1ccc(NC(=O)c2ccc(Cl)cc2Cl)cc1
inactive: [1] 4.9% | [2] 34.5% | [3] 7.7% | [4] 2.95% | [5] 11.8% | [6] 0.95%

COC1OC(CO)C(O)C(O)C1OS(=O)(=O)c1ccc(C)cc1 (centres undefined)
inactive: [1] 5.7% | [2] -3% | [3] -10.1% | [4] 1.75% | [5] -1.85% | [6] -13.2%

COC(=O)C(=O)C1(c2ccccc2)C(=O)C(c2ccccc2)=CC1O (centres undefined)
inactive: [1] 15.3% | [2] 10.5% | [3] 10.1% | [4] 0.7% | [5] 8.4% | [6] 18.6%

CCN(CC)C(=O)c1c(Cl)cc(N(CC)CC)oc1=O
inactive: [1] -21.7% | [2] -11.8% | [3] -42% | [4] -23.5% | [5] -41.1% | [6] -54.5%
